{"source": "the supplement of paper PMC11417369", "note": "± gives the standard deviation of the averaged measurements. Over roughly 25,000 sequences, “ln(normalized median fluorescence intensity)” has its median near 10; the highest 2% begin near 12. This excerpt belongs to a sample that is enriched for the highest values."}
{"tested_on": "PfAP2-G AP2 domain (GST-tagged)", "experiment": "gcPBM binding intensity (ln(normalized median fluorescence intensity)); higher = stronger DNA binding", "procedure,_shortened": "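Probes on an Agilent 4 × 180k array were primer-extended, double-stranded and 36 bp long, taken from intergenic genomic regions, with negative controls added. GST-tagged P. falciparum DNA-binding domains from E. coli, about 25 μg on average, were applied to the array for 1 h in 1× PBS containing 1% milk, 0.2 mg/ml BSA, 0.5% salmon testes DNA and 0.03% Triton X-100. Binding intensity, obtained after Alexa488 anti-GST antibody detection and a 488 nm scan, is the highest Masliner-normalised natural-log median intensity across replicate spots of either probe orientation.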"}
{"sequence": "AATATATATGAAAAAAGTACTCAAGGAATAAAAAAA [XGTACX_site7720]", "gcPBM binding intensity (ln)": "11.3 ± 0.67"}
{"sequence": "TACATAATAATAAGGCGTACATAAAAATTAAAAATT [XGTACX_site8769]", "gcPBM binding intensity (ln)": "11.4 ± 1"}
{"sequence": "ATAATAATATGTGGGTGTACATATACACATATATAT [XGTACX_site4356]", "gcPBM binding intensity (ln)": "11.3 ± 0.71"}
{"sequence": "TTTATATATTTTAGGTGTACATAAATTTTTATATAT [XGTACX_site5597]", "gcPBM binding intensity (ln)": "11.7 ± 1.1"}
{"sequence": "TCTTTGTACTTTCACATGTACACCCAAATGGAAATT [CACACA_negctrl_site1442]", "gcPBM binding intensity (ln)": "11.8 ± 0.87"}
{"sequence": "TATGTGTGCAAAAACTGTACACATTAAAGGTATATA [XGTACX_site7627]", "gcPBM binding intensity (ln)": "11.7 ± 1.1"}
{"sequence": "ATTATATTAAAATACACACCCAAATATTAAAAAGAT [CACACA_site5613]", "gcPBM binding intensity (ln)": "10.4 ± 0.19"}
{"sequence": "GTTACATACCTATACACACACATATATAAATAAATA [CACACA_site6549]", "gcPBM binding intensity (ln)": "10.2 ± 0.18"}
{"sequence": "ATGGAAATATATACATGTACATAAATATATATATAT [XGTACX_site8391]", "gcPBM binding intensity (ln)": "11.2 ± 0.61"}
{"sequence": "AATAGTTATTCCAGGTGTACATAACATATAATTTAC [XGTACX_site1340]", "gcPBM binding intensity (ln)": "11.5 ± 0.95"}
{"sequence": "TATACACATATATAAAGTACATATATGTGTAAAAAA [XGTACX_site8582]", "gcPBM binding intensity (ln)": "11 ± 0.64"}
{"sequence": "ATATTTTCTAATCAATGTACTTATTCTACACATTAA [XGTACX_site5774]", "gcPBM binding intensity (ln)": "11.3 ± 0.92"}
{"sequence": "AAAAAAAAATAAAAAAGTACAGGTAAATATATATAT [XGTACX_site5812]", "gcPBM binding intensity (ln)": "11.5 ± 1.2"}
{"sequence": "CACAAAAGTAAGCACGCACACACAACATGAAATAAA [CACACA_site7938]", "gcPBM binding intensity (ln)": "10.4 ± 0.18"}
{"sequence": "ATAACTTTATTTTCCTGTACACACATTTGACATATT [XGTACX_site7192]", "gcPBM binding intensity (ln)": "11.4 ± 0.73"}
{"sequence": "CCTTTCTATTGAAAATGTACATATATATTATTATAT [XGTACX_site5527]", "gcPBM binding intensity (ln)": "11.1 ± 0.71"}
{"sequence": "TACTGAAATAATTATTTAAACGTTTTTATATGTATT [CACACA_negctrl_site487]", "gcPBM binding intensity (ln)": "9.83 ± 0.042"}
{"sequence": "ATAGTCTTAATGACTACACACCTAACTATGCATGCA [CACACA_site5084]", "gcPBM binding intensity (ln)": 9.88}
{"sequence": "AAAAAAAAAAAAAGATGTACATATATTTTTATTATA [XGTACX_site654]", "gcPBM binding intensity (ln)": "11.4 ± 0.96"}
{"sequence": "AATGTTTATTTTGTTTGTACATAAAATGAATAAAAT [XGTACX_site1456]", "gcPBM binding intensity (ln)": "11.1 ± 0.77"}
{"sequence": "TATATTATGACCACCACACACCTATACACATAACAT [CACACA_site7199]", "gcPBM binding intensity (ln)": "11.4 ± 0.91"}
{"sequence": "ATATGCCTAATAAAATGTACGTTTGTTTTATTTATT [XGTACX_site3833]", "gcPBM binding intensity (ln)": "11 ± 0.49"}
{"sequence": "TATATCATCATGTATGTACACACATACATATATTAT [CACACA_site8387]", "gcPBM binding intensity (ln)": "11.2 ± 0.72"}
{"sequence": "TTTATGGAATAATCACGTACACACAAGAAAAAAAAA [XGTACX_site985]", "gcPBM binding intensity (ln)": "11.4 ± 0.91"}
{"sequence": "AAATTGTAGCACCAAGCATGCTAAAAGGACATATGA [TGCATGCA_site717]", "gcPBM binding intensity (ln)": "10.8 ± 0.34"}
{"sequence": "AAAAATATATAAACACGTACACACACATATATGTAT [XGTACX_site7436]", "gcPBM binding intensity (ln)": "11.6 ± 0.88"}
{"sequence": "GTTTTCTAGTGGGGGTGTACATATTTATATTTAATA [XGTACX_site8378]", "gcPBM binding intensity (ln)": "11.7 ± 0.86"}
{"sequence": "TAAGAAAAAGGCACACGTACATAATTCAAAATAAAT [XGTACX_site982]", "gcPBM binding intensity (ln)": "11.3 ± 0.67"}
{"sequence": "ATAAATAAATAAAAGCGTACATATATATAAAATATA [XGTACX_site8107]", "gcPBM binding intensity (ln)": "11.6 ± 0.88"}
{"sequence": "TATAAATAGAGGAAGCGTACATATATATATATATAT [XGTACX_site4993]", "gcPBM binding intensity (ln)": "11.3 ± 1"}
{"sequence": "TCGGGAGGGGGGAAGCGTACATATATAAAATTATTA [XGTACX_site4683]", "gcPBM binding intensity (ln)": "11.7 ± 0.76"}
{"sequence": "TTATAAAAATACAGTTAACACACATGTGTATATATA [CACACA_site9257]", "gcPBM binding intensity (ln)": "10.4 ± 0.25"}
{"sequence": "ATATATATATATATATGTACATAATGCATATAATAT [XGTACX_site6142]", "gcPBM binding intensity (ln)": "11.1 ± 0.52"}
{"sequence": "ATATATATATATATATGTACATATGTTAATCTGCAT [XGTACX_site1068]", "gcPBM binding intensity (ln)": "11.2 ± 0.7"}
{"sequence": "CGCATGCAATGTTAATGTACATATATATATATATGT [XGTACX_site3316]", "gcPBM binding intensity (ln)": "11.7 ± 0.64"}
{"sequence": "AATATAAATAAAAAATTGATTTCTTTAAAAAGGTAT [CACACA_negctrl_site1038]", "gcPBM binding intensity (ln)": "9.67 ± 0.18"}
{"sequence": "TTTTTATAAAAATTATTAAAAAAATTATTTATAGCT [CACACA_negctrl_site265]", "gcPBM binding intensity (ln)": "9.54 ± 0.12"}
{"sequence": "ATGACATATAAATATACACACATACGTAAGTATATT [CACACA_site5058]", "gcPBM binding intensity (ln)": "9.96 ± 0.11"}
{"sequence": "TGTGTATAAAAAAAGTGTACACAAAGTAAGACTTTA [XGTACX_site3759]", "gcPBM binding intensity (ln)": "11.7 ± 0.86"}
{"sequence": "GTACAAAAAAAGTGTACACAAAGTAAGACTTTAATT [CACACA_site5068]", "gcPBM binding intensity (ln)": "11.7 ± 0.83"}
{"sequence": "TTTAAAGTAATAAAGTGTACAAAAATAAATTCAGCT [XGTACX_site8651]", "gcPBM binding intensity (ln)": "11.2 ± 0.67"}
{"sequence": "GTATAAAAAAATAAAAGTACAAAAAAAAAAGACTGA [XGTACX_site186]", "gcPBM binding intensity (ln)": "11.4 ± 0.77"}
{"sequence": "TATAAAAGGTAAGAGTGTACAAGTAAAAAATTTTTA [XGTACX_site771]", "gcPBM binding intensity (ln)": "11.2 ± 0.7"}
{"sequence": "AAAAAAAAAAAAAAAAGTACACAAATTTTAAAAATT [XGTACX_site3006]", "gcPBM binding intensity (ln)": "11.6 ± 0.88"}
{"sequence": "TTCTAAAATTATATAGTGCAATTATATTAATTTTTC", "gcPBM binding intensity (ln)": "9.785 ± 0.078"}
{"sequence": "TTTGTTGGTATGGTTACACACATTTAGGAAATAAAA [CACACA_site1411]", "gcPBM binding intensity (ln)": "10.4 ± 0.34"}
{"sequence": "TTTTACAAATGTTTTACACACACATAATTGTATCAA [CACACA_site4166]", "gcPBM binding intensity (ln)": "10.1 ± 0.13"}
{"sequence": "TCGAACGTATCATGTGTACACACAAATTGTTTTTTT [CACACA_site8623]", "gcPBM binding intensity (ln)": "11.6 ± 0.86"}
{"sequence": "GAACGTATCATGTGTACACACAAATTGTTTTTTTTT [CACACA_site2020]", "gcPBM binding intensity (ln)": "11.7 ± 0.91"}
{"sequence": "ACCCATTGCTCACGTGCACACATAGAAAAATAATTC [CACACA_site4389]", "gcPBM binding intensity (ln)": "10.8 ± 0.58"}
{"sequence": "AAAAATTTAAGTGGGGGTACATTTTTTTAACACCTT [XGTACX_site1093]", "gcPBM binding intensity (ln)": "11.6 ± 0.66"}
{"sequence": "TTTTTAATTTTTTTTAAACACACACCGTACATTCAA [CACACA_site7925]", "gcPBM binding intensity (ln)": "10.8 ± 0.61"}
{"sequence": "ATTCATTTTTTGGGGGGTACACCCTTTTAAACATTT [XGTACX_site4797]", "gcPBM binding intensity (ln)": "11.8 ± 1.3"}
{"sequence": "AATAGCCCATATGGAATACACACTGAAAATAAAAAA [CACACA_site3373]", "gcPBM binding intensity (ln)": "10.3 ± 0.26"}
{"sequence": "TATATATATATATATGCATGTACATATATTTGTTAT [TGCATGCA_site379]", "gcPBM binding intensity (ln)": "11.1 ± 0.42"}
{"sequence": "TATTTTTTTTTTATATGTACATAATTTCAAATAAAT [XGTACX_site7747]", "gcPBM binding intensity (ln)": "11.4 ± 0.83"}
{"sequence": "TATATTTCAGGGGGGAGTACAAATTTTTTTATATAA [XGTACX_site1600]", "gcPBM binding intensity (ln)": "11.8 ± 0.87"}
{"sequence": "TATAATTATATTTGGAGTACAAATTTTTTTTTTTTT [XGTACX_site7494]", "gcPBM binding intensity (ln)": "11.5 ± 0.9"}
